ChEMBL document CHEMBL1157539, “Thousands of chemical starting points for antimalarial lead identification” (Nature, 2010)

test system: Plasmodium falciparum; test: GSK_TCMDC: Inhibition of Plasmodium falciparum Dd2 in whole red blood cells, using parasite LDH activity as an index of growth. Test compounds present at 2uM; type: functional

**Q.** `O=C(O)C(F)(F)F.O=C1COC(c2ccccc2)(c2ccccc2)CN1CC1CCN(Cc2ccc(O)cc2Cl)C1` (centres undefined) was tested. Which Inhibition did it give?
**A.** Its Inhibition is 81%.

**Q.** `O=C(C=Cc1ccc(Br)cc1)N1CCC(CCN2CCC(c3c[nH]c4ccccc34)CC2)CC1` was tested. Which Inhibition did it give?
**A.** The Inhibition was 24%.

**Q.** With `COc1ccc2nccc([C@@H](O)CN3CCC(NCc4cc5c(F)ccc(F)c5[nH]4)CC3)c2c1.O=C(O)C(=O)O` as the compound, how does the Inhibition read?
**A.** The Inhibition was 67%.

**Q.** Which Inhibition does the source give for `Cc1ccc(CNC(=O)[C@H](CCCN)Nc2nc(NCC3CCCCC3)ncc2C)cc1.O=C(O)C(F)(F)F` here?
**A.** Its Inhibition is 5%.

**Q.** `CC(=O)Nc1ccc(OCCCCN(Cc2ccccc2C(F)(F)F)c2ccc(C#N)c(C(F)(F)F)c2)cc1` was tested. Which Inhibition did it give?
**A.** Its Inhibition is 47%.

**Q.** For `O=C(CCc1cccc(O)c1)NCC(NCCCNc1cc(=O)c2ccccc2[nH]1)c1cc(Br)cc(Br)c1` (centres undefined), which Inhibition is on record?
**A.** The Inhibition was 37%.

**Q.** Which Inhibition does the source give for `COc1cccc(-c2cccc(NC(=O)C3CCN(Cc4ccc(O)cc4)CC3)c2)c1` here?
**A.** The Inhibition was 97%.

**Q.** `O=C(Nc1ccc(Cl)c(Cl)c1)Nc1cc(C(F)(F)F)ccc1Cl` was tested. Which Inhibition did it give?
**A.** The Inhibition was 85%.

**Q.** Which Inhibition does the source give for `COc1ccc(NCc2cccc(-c3cccc(CNCCc4ccccc4)c3)c2)cc1.O=C(O)C(F)(F)F` here?
**A.** The Inhibition was 14%.

test system: HepG2; test: GSK_TCMDC: Percent inhibition of human HepG2 cell line. Test compounds present at 10uM.; type: functional

**Q.** `CCOc1cc(CC)ccc1C1CCN(CCN2CCC(NC(=O)c3ccc(-c4ccc(C#N)cc4)cc3)CC2)CC1` was tested. Which Inhibition did it give?
**A.** Its Inhibition is 32%.

**Q.** With `CCNc1cc(C(=O)N[C@@H](Cc2ccoc2)[C@H](O)CNC(C)CCCC(C)C)cc(N2CCCCS2(=O)=O)c1.Cl` (some centres undefined) as the compound, how does the Inhibition read?
**A.** Its Inhibition is 0%.

**Q.** `CCc1c(C)nc(-n2nc(C)cc2NC(=O)c2cccc3ccccc23)[nH]c1=O` was tested. Which Inhibition did it give?
**A.** The Inhibition was 39%.

**Q.** For `CCCN(CCC)C(=O)c1cc(C(=O)N[C@@H](Cc2ccccc2)[C@H](O)CNC2CC2)cc(N2CCCCS2(=O)=O)c1`, which Inhibition is on record?
**A.** The Inhibition was 0%.

**Q.** How did the Inhibition turn out when `CN(C)CC(=O)NCC(NCCCNc1cc(=O)c2ccccc2[nH]1)c1cc(Br)cc(Br)c1` (centres undefined) was run?
**A.** Its Inhibition is 6%.

**Q.** How did the Inhibition turn out when `CC(C)C[C@H](NC(=O)c1cc2ccccc2s1)C(=O)N[C@H]1CCN(Cc2ccc(I)c(OC3CCN(C)C3)c2)C1.O=C(O)C(F)(F)F` (some centres undefined) was run?
**A.** The Inhibition was 99%.

**Q.** How did the Inhibition turn out when `Cc1cccc(C(=O)Nc2ccnc(N3CCCN(Cc4cccc(O)c4)CC3)c2)c1.O=C(O)C(F)(F)F` was run?
**A.** The Inhibition was 0%.

**Q.** `CC(C(=O)NC1CCN(c2ccnc(Nc3ccc(F)cc3)n2)C1)c1ccc(Cl)cc1` (centres undefined) was tested. Which Inhibition did it give?
**A.** The Inhibition was 17%.

**Q.** For `COc1cc(F)c2ncc(Cl)c(CCN3CCC(NCc4ccc5c(c4)NC(=O)CS5)CC3)c2c1.Cl`, which Inhibition is on record?
**A.** The Inhibition was 27%.

**Q.** `Cl.O=C(Nc1ccc(Cl)c(Cl)c1)N1CCc2cc3nccc(N4CCN5CCC[C@H]5C4)c3cc21` was tested. Which Inhibition did it give?
**A.** The Inhibition was 2%.

**Q.** With `COc1cc2c(cc1OC)C(c1ccc(Br)cc1)CN(C)CC2.Cl` (centres undefined) as the compound, how does the Inhibition read?
**A.** Its Inhibition is 8%.

**Q.** `O=C1COC2(CN1C1CCN(Cc3ccc(O)c(Cl)c3)C1)c1ccccc1-c1ccccc12.O=CO` (centres undefined) was tested. Which Inhibition did it give?
**A.** The Inhibition was 5%.

**Q.** Which Inhibition does the source give for `O=c1ccc(-c2nc3cc(Cl)c(Cl)cc3n2Cc2ccc(Cl)cc2Cl)c[nH]1` here?
**A.** The Inhibition was 0%.

**Q.** For `CN(C)CCN(C)Cc1ccc(-c2ccc3c(Nc4ccc(Cl)cc4F)ccnc3c2)o1`, which Inhibition is on record?
**A.** Its Inhibition is 20%.

**Q.** How did the Inhibition turn out when `CC(C)(C)Nc1nc(Nc2cccc([N+](=O)[O-])c2)nc(-n2ccnc2)n1` was run?
**A.** The Inhibition was 10%.

**Q.** For `COc1cc(OC)cc(-c2nn(-c3ccc([N+](=O)[O-])cc3Cl)c(=S)n2Cc2ccco2)c1`, which Inhibition is on record?
**A.** The Inhibition was 15%.

**Q.** `Cc1cccc2nc(-c3ccc(-c4ccc(CN5CCCCC5)cc4)s3)[nH]c12.O=C(O)C(F)(F)F` was tested. Which Inhibition did it give?
**A.** The Inhibition was 16%.

**Q.** Which Inhibition does the source give for `Fc1cccc(-c2ccc3c(c2)CC(NCc2c[nH]c4cnccc24)C3)c1` (centres undefined) here?
**A.** The Inhibition was 24%.

**Q.** How did the Inhibition turn out when `CC(C)CCCC(C)(C)NC[C@@H](O)[C@H](Cc1ccccc1)NC(=O)c1cccc(OCC2CC2)c1` was run?
**A.** Its Inhibition is 99%.

**Q.** For `CN1CCCN(Cc2cccc(-c3ccc(CNC(=O)c4cccc(Cl)c4)c(F)c3)c2)CC1.O=C(O)C(F)(F)F`, which Inhibition is on record?
**A.** Its Inhibition is 56%.

**Q.** `Br.Cc1cc(C)c(C)c(OCCCON2C(=N)N=C(N)NC2(C)C)c1C` was tested. Which Inhibition did it give?
**A.** Its Inhibition is 64%.

**Q.** Which Inhibition does the source give for `CCOc1ccc(NC(C)=O)c(O)c1` here?
**A.** The Inhibition was 6%.

**Q.** With `O=C(/C=C/c1ccc(Cl)c(Cl)c1)NCC1CCN(Cc2ccc(O)cc2)CC1.O=C(O)C(F)(F)F` as the compound, how does the Inhibition read?
**A.** The Inhibition was 4%.

**Q.** For `Br.C=CCc1cccc(OC)c1OCCCON1C(=N)N=C(N)NC1(C)C`, which Inhibition is on record?
**A.** The Inhibition was 58%.

**Q.** For `Fc1ccc(-c2cncc(-c3ccc(F)cc3)n2)cc1`, which Inhibition is on record?
**A.** The Inhibition was 7%.

**Q.** For `O=C(N[C@@H](Cc1ccccc1)C(=O)NC1CCCCC1)c1ccc(O)c(-c2cccc(C(F)(F)F)c2)c1`, which Inhibition is on record?
**A.** The Inhibition was 11%.

**Q.** Which Inhibition does the source give for `CC(C)(CNC(=O)C1CCN(CCOCc2ccccc2)CC1)c1nc(-c2ccc(Cl)c(O)c2)c(-c2ccncc2)[nH]1.Cl` here?
**A.** The Inhibition was 11%.

**Q.** How did the Inhibition turn out when `CCOC(=O)c1ccc(NC(=O)c2ccccc2C(=O)O)cc1` was run?
**A.** Its Inhibition is 2%.

**Q.** How did the Inhibition turn out when `O=C(NCCN1CCN(S(=O)(=O)c2ccc(OC3CCNCC3)c(Br)c2)CC1)c1ccc(Cl)c(Cl)c1.O=C(O)C(F)(F)F` was run?
**A.** The Inhibition was 1%.

**Q.** With `O=C(Cn1c(CCc2cccc(F)c2F)nc(=O)c2ccccc21)N(Cc1ccc(-c2ccc(C(F)(F)F)cc2)cc1)C1CCN(C2CCOCC2)CC1.O=C(O)C(O)C(O)C(=O)O` as the compound, how does the Inhibition read?
**A.** The Inhibition was 97%.

**Q.** Which Inhibition does the source give for `Cc1ccc(O)cc1Nc1ccnc2cc(-c3cccc(CNCCS(C)(=O)=O)c3)ccc12` here?
**A.** Its Inhibition is 9%.

**Q.** Which Inhibition does the source give for `O=C(O)C(F)(F)F.O=C1COC(c2ccccc2)(c2ccccc2)CN1CC1CCN(Cc2ccc(O)cc2Cl)C1` (centres undefined) here?
**A.** The Inhibition was 53%.

**Q.** With `O=C(C=Cc1ccc(Br)cc1)N1CCC(CCN2CCC(c3c[nH]c4ccccc34)CC2)CC1` as the compound, how does the Inhibition read?
**A.** Its Inhibition is 47%.

**Q.** How did the Inhibition turn out when `COc1ccc2nccc([C@@H](O)CN3CCC(NCc4cc5c(F)ccc(F)c5[nH]4)CC3)c2c1.O=C(O)C(=O)O` was run?
**A.** Its Inhibition is 29%.

**Q.** With `Cc1ccc(CNC(=O)[C@H](CCCN)Nc2nc(NCC3CCCCC3)ncc2C)cc1.O=C(O)C(F)(F)F` as the compound, how does the Inhibition read?
**A.** The Inhibition was 1%.

**Q.** Which Inhibition does the source give for `CC(=O)Nc1ccc(OCCCCN(Cc2ccccc2C(F)(F)F)c2ccc(C#N)c(C(F)(F)F)c2)cc1` here?
**A.** Its Inhibition is 0%.

**Q.** Which Inhibition does the source give for `O=C(CCc1cccc(O)c1)NCC(NCCCNc1cc(=O)c2ccccc2[nH]1)c1cc(Br)cc(Br)c1` (centres undefined) here?
**A.** Its Inhibition is 0%.

**Q.** Which Inhibition does the source give for `COc1cccc(-c2cccc(NC(=O)C3CCN(Cc4ccc(O)cc4)CC3)c2)c1` here?
**A.** Its Inhibition is 9%.

**Q.** With `O=C(Nc1ccc(Cl)c(Cl)c1)Nc1cc(C(F)(F)F)ccc1Cl` as the compound, how does the Inhibition read?
**A.** The Inhibition was 0%.

**Q.** For `COc1ccc(NCc2cccc(-c3cccc(CNCCc4ccccc4)c3)c2)cc1.O=C(O)C(F)(F)F`, which Inhibition is on record?
**A.** Its Inhibition is 41%.
